Screens from PubChem BioAssay.
In the library only some 4.5% were active in any assay of this set; here they are far more common.
Mdm2-MdmX inh = inhibitors of human Mdm2/MdmX interaction; inhibition, % at 8 µM; 330,000 tested, 3% active; O15151+Q00987; SaOS-2 split-luciferase Mdm2/MdmX complementation, luminescence;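 active means inhibition of at least 50% at 8 µM in the primary screen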
CSC inhib = blocks cancer stem cells | cancer stem cell-like cells viability, luminescence | 300,000 tested, 1.1% active | AID 2717 | inhibition, % at 7.5 µM; in the data active means inhibition above about 75%; tested in HMLE shEcad cells
Beta apoptosis = beta cell apoptosis inhibition | INS-1E cytokine-induced death, ATP luminescence, 48 h; percent of positive-control rescue, neutral wells zero | protection from apoptosis, % (no concentration beside the values) | 300,000 tested, 0.8% active | AID 435005;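 active means Every replicate reaches about 75%, or at least half do and their mean reaches it too, limit read from the data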;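 further: higher means more ATP so stronger rescue from cytokine killing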
Jurkat NFkB inh = inhibitors of the PMA/ionomycin-induced NF-kB reporter in Jurkat cells; 330,000 tested, 0.53% active; inhibition, % at 4 µM; PMA/ionomycin-induced NF-kB luciferase reporter, luminescence; in the data active means inhibition above about 50%
697 NFkB inh = lowers PMA/ionomycin-induced NF-kB signal in 697 B cells; 697 B-cell NF-kB luciferase reporter, 16 h; inhibition, % at 4 µM; 330,000 tested, 0.33% active; AID 435022; in the data active means inhibition above about 35%
Gli-Sufu antag = antagonists of Gli-Sufu signaling; inhibition, % at 5 µM; Sufu-KO-LIGHT fibroblasts, Gli luciferase reporter luminescence; 340,000 tested, 0.74% active; AID 588413;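 active means inhibition above about 55%, limit read from the data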
Jurkat NFkB conf = lowers PMA/ionomycin-induced NF-kB signal in Jurkat cells; shares compounds with Jurkat NFkB inh; Jurkat NF-kB luciferase, 16 h; inhibition, % at 4 µM; 2,700 tested, 27% active;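 active means inhibition reaching about 45% at 4 µM in either replicate, limit read from the data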
697 NFkB conf = lowers PMA/ionomycin-induced NF-kB signal in 697 B cells. shares compounds with 697 NFkB inh. 697 B-cell NF-kB luciferase, 16 h. inhibition, % at 4 µM. 2,000 tested, 35% active; in the data active means inhibition mostly above about 28%, no sharp cut-off; inactive means mostly below about 22%
Mdm2-MdmX conf = human Mdm2/MdmX binding inhibition, confirmed | AID 489028 | luminescent assay | 10,000 tested, 55% active | inhibition, % at 8 µM | shares compounds with Mdm2-MdmX inh; in the data active means inhibition above about 40%
FLuc counter = full-length luciferase inhibition in Mdm2/MdmX counter-screen. SaOS-2 full-length luciferase counterscreen, luminescence. shares compounds with Mdm2-MdmX inh. 6,200 tested, 77% active. inhibition, % at 8 µM. AID 504607;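 active means mean inhibition at 8 µM reaching about 37%, which flags the compound as non-specific, limit read from the data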;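 further: p53-null SaOS-2 cells with luciferase driven by a doxycycline-inducible promoter; compound on cells about two nights before reading with doxycycline added after day one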
Gli-Sufu confirm = confirmation of Gli-SUFU pathway antagonists; shares compounds with Gli-Sufu antag; Sufu-KO-LIGHT cells, Gli luciferase reporter, luminescence; inhibition, % at 5 µM; 2,500 tested, 40% active;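 active means mean inhibition at 5 µM reaching about 45%, limit read from the data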
Gli cytotox = counter-screen for Gli-SUFU antagonists: cytotoxicity. AID 651994. shares compounds with Gli-Sufu antag. cytotoxicity, % at 5 µM. Sufu-KO-LIGHT cells cytotoxicity, ATP luminescence. 2,500 tested, 32% active;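 active means mean cytotoxicity at 5 µM above about 25%, limit read from the data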;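 further: cells exposed to compound overnight for roughly 16 to 18 hours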
Wnt3a counter = Wnt3a reporter inhibition counter-screen | Wnt-LIGHT cells, Wnt3a-driven luciferase reporter, luminescence | 2,500 tested, 20% active | inhibition, % at 6.25 µM | shares compounds with Gli-Sufu antag;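 active means mean inhibition above about 25%, limit read from the data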
A number is an active result; i = inactive; nt = no result shown.

SMILES	Mdm2-MdmX inh	CSC inhib	Beta apoptosis	Jurkat NFkB inh	697 NFkB inh	Gli-Sufu antag	697 NFkB conf	others
O=C(c1cn(Cc2ccccc2F)c2ncccc12)C(F)(F)F	i	i	i	i	i	i	nt
C=C1C(=O)[C@@]23C[C@H]4[C@@H]5[C@@]6(C)CCC[C@@]57[C@@H]2[C@@H](O)[C@@H]1C[C@H]3[C@H]7N4C6	100.3	i	i	i	44.2	i	37.4	Mdm2-MdmX conf=90.3;FLuc counter=51.9
COC(=O)C1=C(c2c(C)noc2C)C[C@@H]2CC[C@H]1N2C(=O)NCCOc1ccccc1	i	i	i	i	i	i	nt
O=[N+]([O-])c1ccc(N2CCCC2)c2ncccc12	i	i	i	i	i	i	nt
C/C(=C\c1ccc(N(C)C)cc1)[N+](=O)[O-]	100.3	i	nt	i	38.1	i	i	Mdm2-MdmX conf=i
CC(=O)OC1CCC2(C)C(CC(=O)C3C2CCC2(C)C(OC(C)=O)CCC32)C1 (stereo not drawn)	nt	nt	nt	nt	nt	i	nt
COC(=O)C1=C(c2cccc(C#N)c2)C[C@@H]2CC[C@H]1N2C(=O)NCCOc1ccccc1Cl	i	i	i	i	i	i	nt
COC(=O)C1=C(c2ccc(-c3ccccc3)c(F)c2)C[C@@H]2CC[C@H]1N2C(=O)N1CCCC1	i	i	i	i	46.3	i	61.9
CCOc1cc2c(cc1OCC)-n1cccc1C(c1c(O)cccc1OC)NC2 (stereo not drawn)	i	i	i	i	i	i	nt
N#Cc1c(Br)n(C2OC(CO)C(O)C2O)c2ncnc(N)c12 (stereo not drawn)	nt	nt	nt	nt	nt	i	nt
O=C(NN=Cc1ccc(N(CCCl)CCCl)cc1)c1cccnc1	nt	nt	nt	nt	nt	i	nt
CC12CC[C@H]3[C@@H](CCC4(O)C[C@H](O)CCC34/C=N/NC(=O)Cc3ccccc3)C1(O)CCC2C1=CC(=O)OC1 (stereo partly drawn)	i	i	i	i	i	i	nt
CN(C)c1cccc2c(C#N)ccc(N(C)C)c12	i	i	i	i	39.0	i	i
C[C@H]1CCC/C=C/C2C[C@H](O)CC2[C@H](O)/C=C/C(=O)O1 (stereo partly drawn)	100.3	113.0	99.5	98.1	71.1	86.6	80.7	Jurkat NFkB conf=i;Mdm2-MdmX conf=98.8;FLuc counter=51.5
CN1CC(C(=O)c2cccc(C(F)(F)F)c2)C(c2ccc(Cl)cc2)C1 (stereo not drawn)	i	i	i	i	i	i	nt
O=C1NC(=O)C(Nc2ccc(Cl)c(Cl)c2)C(=O)N1	nt	nt	nt	nt	nt	i	nt
CC[C@@H](C(N)=O)N1CCCC1=O	i	i	nt	i	i	nt	nt
Cc1nc2cc(-c3ccccc3)nn2c(C)c1CCC(=O)N1CCC2(CC1)OCCO2	i	i	i	i	42.7	i	45.6
C=CCn1c(O)c(C(C)=NCCC(c2ccccc2)c2ccccc2)c(=O)[nH]c1=O	i	i	i	i	i	i	nt
CN1C(=O)C(=Cc2ccccc2Oc2ccc(Cl)cc2)C(=O)N(C)C1=O	i	i	i	i	i	i	nt	Gli-Sufu confirm=i;Gli cytotox=i;Wnt3a counter=i
C[C@]12CC[C@H]3C(CCC4(O)CC(O)CC[C@]34C=O)C1=CC[C@H]2c1ccc(=O)oc1 (stereo partly drawn)	i	77.8	i	i	i	i	i
Cn1c(O)c(/C=C/C=Nc2ccccc2)c(=O)n(C)c1=O	i	i	i	i	i	i	nt
Cc1cc(OCC(=O)N2CCC(C(N)=O)CC2)c2c3c(c(=O)oc2c1)CCCC3	i	i	i	i	41.6	i	29.7
COC(=O)C1=C(c2ccc(-c3ccccc3)c(F)c2)C[C@@H]2CC[C@H]1N2C(=O)N1CCCCC1	i	i	i	i	i	i	nt
C[C@H]1CCC[C@H](O)CCCCCc2cc(O)cc(O)c2C(=O)O1	i	i	i	i	i	i	nt
SMILES	Mdm2-MdmX inh	CSC inhib	Beta apoptosis	Jurkat NFkB inh	697 NFkB inh	Gli-Sufu antag	697 NFkB conf	others
CCn1c(=O)cc(SCC(=O)N2CCC3(CC2)OCCO3)c2ccccc21	53.0	i	i	i	62.0	i	39.6	Mdm2-MdmX conf=i
Cc1nc2ncnn2c(C)c1CCC(=O)N1CCC2(CC1)OCCO2	i	i	i	i	i	i	nt
NNCc1ccccc1	nt	nt	nt	nt	nt	i	nt
CC1CN(c2ccc([N+](=O)[O-])c3cccnc23)CC(C)N1 (stereo not drawn)	i	i	i	i	i	i	i
CC1CCC/C=C/C2CC(O)CC2C(O)/C=C/C(=O)O1 (stereo not drawn)	96.3	130.8	99.1	97.0	69.5	87.6	80.2	Jurkat NFkB conf=i;Mdm2-MdmX conf=100.0;FLuc counter=51.9
C=C(C=O)C[C@@H]1C[C@H](O)C2OC3C[C@]4(C)OC5/C=C\CC6OC7C(CC=CCC6OC5CCCC4OC3CC2O1)OC1CC2OC3CC(=O)OC3C[C@@H](C)C[C@@]2(C)OC1C[C@@H]7C (stereo partly drawn)	99.8	103.9	124.2	101.0	i	60.8	nt	Jurkat NFkB conf=98.7;Mdm2-MdmX conf=95.3;FLuc counter=i
COc1cc2c(c(OC)c1OC)-c1ccc(O)c(=O)cc1C(NC(C)=O)CC2 (stereo not drawn)	69.4	i	i	55.2	i	61.4	nt	Jurkat NFkB conf=i;Mdm2-MdmX conf=66.4;FLuc counter=109.6;Gli-Sufu confirm=65.9;Gli cytotox=60.9;Wnt3a counter=29.2
O=c1[nH]c(O)c(/C=C2/C=CC(c3cc(Cl)ccc3Cl)=N2)c(=O)[nH]1	i	i	i	i	36.0	i	i
CNC(=O)Oc1cccc(-c2cn3cc(Cl)ccc3n2)c1	i	i	i	i	i	i	i
O=C(Nc1ccc(OC(=O)N2CCCCC2)cc1)N1CCOCC1	i	i	i	i	57.9	i	i
C=CCn1c(O)c(C(C)=NC(C)c2ccccc2)c(=O)[nH]c1=O (stereo not drawn)	i	i	i	i	41.1	i	30.1
C[C@H]1CCC[C@@H](O)CCC/C=C/c2cc(O)cc(O)c2C(=O)O1	i	nt	i	i	42.7	i	i
